# Compound activity deposited in PubChem by several laboratories.
# Shown are actives, neighbours in structure and some others; about 4.5% of the full set was active somewhere.
# aSyn 5UTR inh – 5' untranslated region of α-synuclein, MLPCN primary screen. inhibition, % (tested at 7.5 µM). alpha-synuclein 5'UTR reporter, inhibitor activity. AID 1813. 300,000 compounds, 0.82% hits; in the data active = inhibition above about 60%; inconclusive = no clear call, values can overlap the other calls;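 also: H4 neuroglioblastoma cells stably carrying SNCA 5'UTR luciferase fusion; 0% = DMSO wells and 100% = positive control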
# CSC inhib – cancer stem cell inhibition. AID 2717. cancer stem cell-like cells viability, luminescence. inhibition, % at 7.5 µM. 300,000 compounds, 1.1% hits; in the data active = inhibition above about 75%; inconclusive = no clear call, values can overlap the other calls; tested in HMLE shEcad cells
# Gli-Sufu block – Gli-Sufu pathway antagonism; Sufu-KO-LIGHT fibroblasts, Gli luciferase reporter luminescence; inhibition, % at 5 µM; 340,000 compounds, 0.74% hits; AID 588413;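 active = inhibition above about 55%, limit read from the data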;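 also: 0% = DMSO-treated cells and 100% = wells with medium but no cells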
# 697 NFkB inh – lowers PMA/ionomycin-induced NF-kB signal in 697 B cells. 697 B-cell NF-kB luciferase reporter, 16 h. inhibition, % at 4 µM. 330,000 compounds, 0.33% hits. AID 435022; in the data active = inhibition above about 35%
# Jurkat NFkB inh – lowers PMA/ionomycin-induced NF-kB signal in Jurkat cells; PMA/ionomycin-induced NF-kB luciferase reporter, luminescence; AID 435003; 330,000 compounds, 0.53% hits; inhibition, % at 4 µM; in the data active = inhibition above about 50%
# Mdm2-MdmX inh – disrupts the human Mdm2-MdmX interaction. O15151+Q00987. SaOS-2 split-luciferase Mdm2/MdmX complementation, luminescence. inhibition, % at 8 µM. 330,000 compounds, 3% hits. AID 485346;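 active = inhibition of at least 50% at 8 µM in the primary screen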
# Mdm2-MdmX conf – confirmation of human Mdm2/MdmX interaction inhibitors; AID 489028; inhibition, % at 8 µM; 10,000 compounds, 55% hits; shares compounds with Mdm2-MdmX inh; Mdm2-MdmX binding, luminescent assay; in the data active = inhibition above about 40%
# Full FLuc ctr – counter-screen for Mdm2/MdmX inhibitors: full-length luciferase | SaOS-2 full-length luciferase counterscreen, luminescence | AID 504607 | inhibition, % at 8 µM | shares compounds with Mdm2-MdmX inh | 6,200 compounds, 77% hits;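 active = mean inhibition at 8 µM reaching about 37%, which flags the compound as non-specific, limit read from the data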;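 also: p53-null SaOS-2 cells with luciferase driven by a doxycycline-inducible promoter; compound on cells about two nights before reading with doxycycline added after day one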
# An asterisk follows results filed as active; ? = inconclusive; · = no result given.
SMILES,aSyn 5UTR inh,CSC inhib,Gli-Sufu block,697 NFkB inh,Jurkat NFkB inh,Mdm2-MdmX inh,Mdm2-MdmX conf,Full FLuc ctr
Cc1ccc(NC(=O)c2ccc([N+](=O)[O-])o2)c(C)c1,-74,19,-8,17,13,18,·,·
CCN(CC)S(=O)(=O)c1cccc(-c2nc3n(n2)Cc2ccccc2-3)c1,-86,6,-44,-55,-48,-13,·,·
NC(=O)c1ccc(C(=O)N/N=C(/Cc2ccccc2)c2ccccc2)cc1,-10,-8,-7,11,-2,31,·,·
COc1ccc2oc(C(=O)Nc3ccc(S(=O)(=O)N(C)C4CCN(C)CC4)cc3)c(C)c2c1,-41,8,39,-69,0,96*,46*,47*
COc1cc(OC)cc(C(=O)Nc2nc(CC(=O)NCc3ccc(F)cc3)cs2)c1,-23,46,-5,-8,27,70*,65*,58*
O=C1C=C(O)CC(c2ccc(Cl)c(Cl)c2)C1 (stereo not drawn),-4,-1,3,5,16,12,·,·
CN1CCN(c2ccc([N+](=O)[O-])cc2C(=O)c2ccc(Cl)cc2)CC1,37,-4,6,-38,46,50*,61*,57*
CC(=O)Nc1ccc(N=Cc2c(O)c3ccccc3oc2=O)cc1,0,17,17,-7,-7,53*,33,·
O=C(Cn1ncc(Cl)c(Cl)c1=O)N1CCN(Cc2ccccc2)CC1,-71,·,1,·,·,·,·,·
Cc1ccc(C(C(=O)NCc2ccco2)N(C(=O)CNC(=O)c2cccs2)c2c(C)cccc2C)cc1 (stereo not drawn),0,3,10,-2,-10,52*,53*,65*
CCN(CCCNC(=O)CCCOc1cc(=O)n(C)c2ccccc12)Cc1ccccc1,-10,9,30,-3,-10,52*,17,·
COc1ccc2c3n(nc2c1)CCN=C3c1cc(Cl)c(N)c(Cl)c1,·,40,6,-8,41,65*,62*,65*
CN1C(=O)c2cccc3c(S(=O)(=O)Nc4ccccn4)ccc1c23,-7,3,-5,27,-12,56*,41*,79*
CC(NC(=O)c1cccc(Cl)c1)C1CC2CCC1C2 (stereo not drawn),15,5,-9,-2,5,-1,·,·
O=C(Nc1ccccn1)C(=O)N1CCCCC1,-42,-9,-10,-35,0,-25,·,·
COc1cc(OC)cc(-c2c(-c3ccc(F)cc3)c3cc(-c4cnc(OC)nc4)ccc3n2C)c1,·,4,18,14,13,57*,54*,42*
O=C(Cc1n[nH]c(=O)c2ccccc12)OCC(=O)c1ccc(F)cc1,-1,-9,-7,21,-3,19,·,·
CC(C)NC(=O)CN1C(=O)c2ccccc2S1(=O)=O,9,-8,5,-20,-38,-14,·,·
CCCOC(=O)c1cc(NC(=O)/C=C/c2ccccc2)ccc1O,-3,7,·,-8,4,-3,·,·
CC(C)(C)NC(=O)C(c1ccc(-c2ccccc2)cc1)N(C[C@H]1CC[C@@H]([C@@H]2CC[C@H](CO)O2)O1)C(=O)c1ccc2ccccc2c1 (stereo partly drawn),·,·,0,11,·,22,·,·
COc1ccccc1NC(=O)Nc1nc(CC(=O)N2CCN(c3ccc(F)cc3)CC2)cs1,15,5,6,-7,7,70*,40*,83*
O=C(/C=C/c1ccc2c(c1)OCO2)Nc1nc2ccc(F)cc2s1,-110,43,-49,-57,-47,73*,-53,·
Cc1ccc(Nc2nc(N)nc(CSc3nnc(-c4ccncc4)o3)n2)cc1,-1,-13,1,-24,-7,67*,20,·
Clc1ccc(Nc2ncnc3ccc(Br)cc23)cc1,-30,?,6,-42,16,77*,61*,37*
COC(=O)c1ccc(CSc2nnc(Nc3ccccc3OC)s2)o1,8,33,-4,-7,28,62*,57*,84*
C[C@@]12CCC3[C@@](CCC4[C@@]3(C)CCC[C@@]4(C)C(=O)N3CCCCC3)(CC1=O)C2 (stereo partly drawn),·,-7,17,4,10,-2,·,·
CN(CC(=O)Nc1cccc(F)c1)C(=O)c1cn(-c2ccccc2)nc1-c1ccc(F)cc1,·,69,2,10,-5,28,·,·
Cc1cccc(OCCNC(=O)c2ccc(Oc3ccc(C(F)(F)F)cc3[N+](=O)[O-])cc2)c1,16,20,-2,4,-10,50*,26,·
